Assay outcomes as filed in PubChem BioAssay.
In the library only some 2.4% were active in any assay of this set; here they are far more common.
ATXN2 expr inh = ATXN2 expression inhibition; HEK-293 ATXN2-luciferase reporter, luminescence, 24 h; Potency, µM (titrated, usually from 57 µM), usual class: inhibitors; hit rate 0.72% among 360,000; AID 1745845; note: nearly all actives have a fitted effect of over 55% in size
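ATXN2-luciferase reporter cells (luciferase flanked by upstream and downstream ATXN2 gene portions) were treated 24 h at 37 °C with compounds at up to 57 uM. SteadyGlo luminescence gave expression; GF-AFC fluorescence gave viability.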
HepG2 viability = counter-screen for TGF-b inhibitors: cytotoxicity in HepG2 cells; HepG2 CAGA-GFP viability, ATP luminescence, 18 h; Potency, µM (highest dose often 46.1 µM), most hits filed as cytotoxic; hit rate 0.76% among 410,000
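HepG2 CAGA-GFP cells (1000/well, DMEM with 1% FBS) received compound, then TGF-beta at 500 pg/mL final, and were incubated 18 hours at 37 degrees C. Viability was read by CellTiter-Glo luminescence. Media-only wells were set as complete cell-killing and DMSO as no toxicity.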
ATXN viability = reduces viability in counter-screen for ATXN expression inhibitors. Potency, µM (titrated, usually from 56.7 µM), usual class: cytotoxic. S2 cells (HEK-293 line with an ATXN2-luciferase reporter) viability, CellTiter-Fluor protease fluorescence, 24 h. AID 651635. hit rate 0.49% among 400,000; note: nearly all actives have a fitted effect of over 40% in size
Anesthetic bind = binds horse apoferritin like a general anesthetic; Potency, µM (highest dose often 77.5 µM), most hits filed as inhibitors; apoferritin/1-aminoanthracene competitive binding, fluorescence; hit rate 0.074% among 350,000; AID 485281; note: nearly all actives have a fitted effect of over 20% in size
Target sequence (P02791 2-175 limits assumed): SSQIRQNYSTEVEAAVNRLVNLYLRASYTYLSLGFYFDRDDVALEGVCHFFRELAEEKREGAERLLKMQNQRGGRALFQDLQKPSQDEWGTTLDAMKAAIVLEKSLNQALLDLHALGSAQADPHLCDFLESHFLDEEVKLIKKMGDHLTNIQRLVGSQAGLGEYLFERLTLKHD
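Horse-spleen apoferritin (10 uM) in 50% saturated 1-aminoanthracene in PBS was incubated 10 min at room temperature with compound. Fluorescence (ex 380, em 535 nm) was normalized to free and bound 1-AMA, with concentration-response fitted by a four-parameter Hill equation.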
TGFb SMAD3 inh = blocks TGF-b signaling. HepG2 CAGA-GFP TGF-b/SMAD3 reporter, GFP fluorescence, 18 h; TGF-beta stimulated, 500 pg/mL final. Potency, µM (highest dose often 46.1 µM), actives largely listed as inhibitors. hit rate 1.2% among 410,000; note: nearly all actives have a fitted effect of over 65% in size
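Using HEPG2 CAGA-GFP reporter cells at 1000 cells/well, we pinned test compounds, stimulated with recombinant TGF-beta (500 pg/mL final) and measured total well GFP after 18 h.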
Numbers stand for hits; [ ] = remark or other dose. Calls come from the whole dose curve; as a rule, active = well fitted curve in the direction sought with a large enough effect; inconclusive = small, poorly fitted or top-dose-only effect, or another doubt; inactive = no such curve, though single readings can be large; an effect the other way counts as inactive or inconclusive.

How did Cc1o[nH]c(=O)c1CCC(N)C(=O)O (stereo not given) do in these assays?
Anesthetic bind: inactive

What do the screens show for `N#C/C(=N\Nc1ccc(S(=O)(=O)N2CCc3ccccc32)cc1)C(N)=S`?
ATXN2 expr inh: inactive[11.3 µM]; HepG2 viability: inactive; ATXN viability: inactive; Anesthetic bind: inconclusive; TGFb SMAD3 inh: 11µM

How did COc1ccc(OCCn2c(C(C)Oc3ccccc3)nc3ccccc32)cc1 (stereo not given) do in these assays?
ATXN2 expr inh: inactive; HepG2 viability: inactive; ATXN viability: inactive; Anesthetic bind: inactive; TGFb SMAD3 inh: 13µM

How did O=[N+]([O-])c1ccc(Sc2nnnn2-c2ccccc2)nc1 do in these assays?
ATXN2 expr inh: inconclusive; HepG2 viability: inactive; ATXN viability: inconclusive; Anesthetic bind: inactive; TGFb SMAD3 inh: 16µM

Results for Cc1cccc(C2=N[C@@H](Cc3ccccc3)CO2)c1 ?
Anesthetic bind: inactive

Results for O=C1C(Cl)=C(N2CCC(C(=O)O)CC2)C(=O)c2ccccc21 ?
ATXN2 expr inh: 25µM; HepG2 viability: inactive; ATXN viability: inactive; Anesthetic bind: inactive; TGFb SMAD3 inh: inconclusive

How did O=C(NC1CCCC1)c1ccc(CSc2nc3cccnc3n2Cc2ccccc2)cc1 do in these assays?
ATXN2 expr inh: inactive; HepG2 viability: inactive; ATXN viability: inactive; Anesthetic bind: inactive; TGFb SMAD3 inh: 18µM

How did CCCCOc1ccc(/C=N/Nc2cc(N3CCOCC3)nc(C)n2)cc1 do in these assays?
HepG2 viability: inactive; ATXN viability: inconclusive; Anesthetic bind: inconclusive; TGFb SMAD3 inh: inactive

Results for Cc1occc1C(=O)N/N=C/c1ccc(OCc2ccccc2)cc1 ?
ATXN2 expr inh: inactive; HepG2 viability: inactive; ATXN viability: inactive; Anesthetic bind: inactive; TGFb SMAD3 inh: inconclusive

Results for COC(=O)c1ccccc1COc1cccn2c(N(C)CC3CC3)c(C)nc12 ?
ATXN2 expr inh: inactive; HepG2 viability: inactive; ATXN viability: inconclusive; TGFb SMAD3 inh: inactive

How did CCN1CCCC1CNC(=O)c1ccc2c(c1)NC(=O)/C(=C\c1ccc(OC)c(OC)c1)S2 (stereo not given) do in these assays?
HepG2 viability: 13µM; Anesthetic bind: inactive; TGFb SMAD3 inh: 13µM

What do the screens show for `CN(Cc1ccccc1)C(=O)CSc1c2c(nc3ccc(Cl)cc13)CCCC2`?
HepG2 viability: 22µM; Anesthetic bind: inconclusive; TGFb SMAD3 inh: inconclusive

What do the screens show for `CCOc1ccc(NC(=O)Cn2sc3nc(C)cc(C)c3c2=O)cc1`?
ATXN2 expr inh: inactive; HepG2 viability: inactive; ATXN viability: inactive; Anesthetic bind: inactive; TGFb SMAD3 inh: 11µM

How did CN(C)c1nc(C=C(C#N)C#N)c(Cl)n1-c1ccc(F)cc1 do in these assays?
ATXN2 expr inh: inconclusive; HepG2 viability: 8.91µM; ATXN viability: 22.4µM; Anesthetic bind: inactive; TGFb SMAD3 inh: 5.01µM

How did CCOc1ccc(NC(=O)c2ccc(NC(=S)NC3CCCCC3)cc2)cc1 do in these assays?
ATXN2 expr inh: inactive; HepG2 viability: 18µM; ATXN viability: inconclusive; Anesthetic bind: inactive; TGFb SMAD3 inh: inconclusive

Results for CCc1ccc(CN(C(=O)c2cc(=O)c3ccc(C)cc3o2)C2CCS(=O)(=O)C2)cc1 (stereo not given) ?
HepG2 viability: inactive; Anesthetic bind: inconclusive; TGFb SMAD3 inh: inactive

Results for C=CCC[C@@H](Cc1ccc(F)cc1)C(=O)OC[C@@H](NC(=O)[C@H](CC=C)CC(=O)N(CCO)Cc1ccccc1)c1ccccc1 ?
ATXN2 expr inh: inconclusive; HepG2 viability: inactive; ATXN viability: inconclusive; TGFb SMAD3 inh: inconclusive

How did CC(C)c1ccc(OCc2cccc(C(=O)N/N=C/c3cccnc3)c2)cc1 do in these assays?
ATXN2 expr inh: 11µM; HepG2 viability: inactive; ATXN viability: inactive; Anesthetic bind: inconclusive; TGFb SMAD3 inh: inactive

How did Cc1ccc(S[C@@H](CCN2CC[C@H](C(C)(C)C)CCC2=O)c2ccccc2)cc1 do in these assays?
ATXN2 expr inh: inactive; HepG2 viability: 13µM; ATXN viability: inconclusive; Anesthetic bind: inactive; TGFb SMAD3 inh: inconclusive

What do the screens show for `COc1ccc(/C=C2/Sc3ccc(C(=O)NCCCN4CCOCC4)cc3NC2=O)cc1OC`?
ATXN2 expr inh: inactive; HepG2 viability: 20µM; ATXN viability: inconclusive; Anesthetic bind: inactive; TGFb SMAD3 inh: 14µM
